Data published in PubChem BioAssay (NCATS).
Results filed as inconclusive are left out. A number with no mark means an inactive call. Activity calls are given as the source filed them. Calls follow the shape of the dose curve; as a rule, active = well fitted curve in the direction sought with a large enough effect; inconclusive = small, poorly fitted or top-dose-only effect, or another doubt; inactive = no such curve, though single readings can be large; an effect the other way counts as inactive or inconclusive.

Legend:
[1] = OV-KATE Cancer Cell Toxicity qHTS against the NCATS CANVASS Library (AID 1347345); also: % is scaled to controls: 0 for no effect and ±100 for the full control effect
Summary of the method: (§1)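 Cells were seeded at 1000 per well, allowed 4 h at 37 degrees C/5% CO2, then pin-treated with an 11-point compound series. After 72 h, viability was read as CellTiter-Glo luminescence following 15min at room temperature.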

[2] = HPAF-II Cancer Cell Toxicity qHTS against the NCATS CANVASS Library (AID 1347346); also: % is scaled to controls: 0 for no effect and ±100 for the full control effect; nearly all actives have a fitted effect of over 55% in size
Summary of the method: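 Using 1000 HPAF-II cells per well, we titrated compounds over 11 concentrations for 72 h at 37 degrees C/5% CO2, with bortezomib as control. Cell survival was quantified by CellTiter-Glo luminescence.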

[3] = UWB1.289 Cancer Cell Toxicity qHTS against the NCATS CANVASS Library (AID 1347347); also: % is scaled to controls: 0 for no effect and ±100 for the full control effect; nearly all actives have a fitted effect of over 60% in size
Summary of the method: as §1

[4] = OV-SAHO Cancer Cell Toxicity qHTS against the NCATS CANVASS Library (AID 1347348); also: % is scaled to controls: 0 for no effect and ±100 for the full control effect; nearly all actives have a fitted effect of over 55% in size
Summary of the method: as §1

[5] = Panc-1005 Cancer Cell Toxicity qHTS against the NCATS CANVASS Library (AID 1347349); also: % is scaled to controls: 0 for no effect and ±100 for the full control effect; nearly all actives have a fitted effect of over 60% in size
Summary of the method: as §1

[6] = SW1088 Cancer Cell Toxicity qHTS against the NCATS CANVASS Library (AID 1347350); conditions: SW1088 viability, CellTiter-Glo luminescence, 72 h; at 38.3 µM (top of the series); also: nearly all actives have a fitted effect of over 75% in size
Summary of the method: as §1

[7] = U-118MG Cancer Cell Toxicity qHTS against the NCATS CANVASS Library (AID 1347351); also: % is scaled to controls: 0 for no effect and ±100 for the full control effect
Summary of the method: as §1

[8] = COV-362 Cancer Cell Toxicity qHTS against the NCATS CANVASS Library (AID 1347352); also: % is scaled to controls: 0 for no effect and ±100 for the full control effect
Summary of the method: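 Using an ATP-based luminescent reagent after three days of treatment, toxicity is scored across an eleven-concentration range in wells holding 1000 cells each.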

[9] = A2780 Cisplatin Sensitive Ovarian Cancer Cell Toxicity qHTS against the NCATS CANVASS Library (AID 1347353); conditions: A2780 ovarian cancer viability, ATPLite luminescence, 72 h; at 46.1 µM (top of the series); also: nearly all actives have a fitted effect of over 60% in size
Summary of the method: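 Quantitative HTS format: eleven compound concentrations applied to pre-seeded cells, 72 h incubation at 37 °C, then ATP detection by luminescence.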

[10] = Tertiary RLuc qRT-PCR qHTS assay for Zika virus inhibitors (AID 1347169); also: top concentration of the series differs between compounds; % is scaled to controls: 0 for no effect and ±100 for the full control effect; nearly all actives have a fitted effect of over 55% in size
Summary of the method: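 Vero cells (1,000 per well) plated overnight at 37 degrees C, treated with compound in DMSO, then infected with recombinant ZIKV-RLuc (Cambodian) at MOI 1-2 for 48-72 hrs. Live-cell Renilla luciferase substrate added; luminescence read after 1-1.5 hrs.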

Compound: NCCc1c[nH]c2ccccc12
- outcome [1]: inactive
- outcome [2]: inactive
- outcome [3]: inactive
- outcome [4]: inactive
- outcome [5]: inactive
- outcome [6]: inactive
- outcome [7]: inactive
- outcome [8]: inactive
- outcome [9]: inactive

Compound: CC(C)Oc1cccnc1N(C)C1CCN(Cc2ccccc2)CC1
- outcome [10]: inactive

Compound: CN(C)[C@@H]1C(=O)C(C(N)=O)=C(O)[C@@]2(O)C(=O)C3=C(O)c4c(O)cccc4[C@@](C)(O)[C@H]3[C@H](O)[C@@H]12
- outcome [10]: inactive

Compound: O=C(O)c1cc(Oc2ccc(C(F)(F)F)cc2Cl)ccc1[N+](=O)[O-]
- activity change, negative = inhibition [10]: 35.5% [at 1.74 µM]

Compound: Nc1c(Cl)c(Cl)c(Cl)c(Cl)c1Cl
- outcome [10]: inactive

Compound: O=C1C(I)=CC(=C(c2cc(I)c(O)c(I)c2)c2ccccc2C(=O)O)C=C1I
- activity change, negative = inhibition [10]: 34.1% [at 1.74 µM]

Compound: NCCc1c[nH]c2ccc(O)cc12
- outcome [1]: inactive
- outcome [2]: inactive
- outcome [3]: inactive
- outcome [4]: inactive
- outcome [5]: inactive
- outcome [6]: inactive
- outcome [7]: inactive
- outcome [8]: inactive
- outcome [9]: inactive

Compound: C=CCN1CC[C@]23CCCCC2[C@H]1Cc1ccc(O)cc13 (stereo not given in full)
- outcome [10]: inactive

Compound: O=[N+]([O-])c1c(Cl)c(Cl)cc(Cl)c1Cl
- activity change, negative = inhibition [10]: 77.7% [at 3.57 µM]
